EPAC2 ag = qHTS for Agonist of cAMP-regulated guanine nucleotide exchange factor 4 (EPAC2): primary screen | EPAC2 activation, biochemical qHTS; response scale: 100% = 6.5 mM cAMP response | Potency, µM (top dose mostly 154 µM), inactives show top-dose activation, hits mostly activators | actives 0.079% (n = 360,000) | Rap guanine nucleotide exchange factor 4 (Homo sapiens), Q8WZA2; note: nearly all actives have a fitted effect of over 50% in size
Target sequence (Q8WZA2 whole entry, looked up): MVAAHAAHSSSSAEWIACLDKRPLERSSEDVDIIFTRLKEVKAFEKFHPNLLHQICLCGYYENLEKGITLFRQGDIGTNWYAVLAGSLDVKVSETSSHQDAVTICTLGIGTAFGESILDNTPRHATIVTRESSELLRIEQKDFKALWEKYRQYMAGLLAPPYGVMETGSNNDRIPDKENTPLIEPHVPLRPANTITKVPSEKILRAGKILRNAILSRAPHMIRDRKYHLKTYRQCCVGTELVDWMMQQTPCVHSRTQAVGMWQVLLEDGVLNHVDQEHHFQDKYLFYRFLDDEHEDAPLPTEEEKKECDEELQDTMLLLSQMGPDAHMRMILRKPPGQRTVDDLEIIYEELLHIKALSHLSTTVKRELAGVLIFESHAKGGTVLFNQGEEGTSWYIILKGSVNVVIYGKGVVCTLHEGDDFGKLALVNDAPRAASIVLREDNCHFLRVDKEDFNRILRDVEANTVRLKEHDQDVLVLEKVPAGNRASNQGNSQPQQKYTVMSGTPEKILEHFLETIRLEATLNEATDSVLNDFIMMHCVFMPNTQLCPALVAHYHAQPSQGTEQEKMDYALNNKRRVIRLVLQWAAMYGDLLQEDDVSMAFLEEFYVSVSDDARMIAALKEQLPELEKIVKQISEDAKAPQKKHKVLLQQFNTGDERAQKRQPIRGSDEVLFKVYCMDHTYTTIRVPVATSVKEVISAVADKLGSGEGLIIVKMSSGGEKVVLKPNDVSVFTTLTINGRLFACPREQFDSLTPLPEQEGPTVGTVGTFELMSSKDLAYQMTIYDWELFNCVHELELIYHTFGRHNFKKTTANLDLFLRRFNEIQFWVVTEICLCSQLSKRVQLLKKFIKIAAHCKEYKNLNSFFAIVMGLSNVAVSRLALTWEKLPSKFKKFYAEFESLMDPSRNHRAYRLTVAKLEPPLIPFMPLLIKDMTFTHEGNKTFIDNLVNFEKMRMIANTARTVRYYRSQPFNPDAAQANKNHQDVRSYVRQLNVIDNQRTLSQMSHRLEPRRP
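qHTS, titration series. 100 nM EPAC2 / 250 nM Rap1B-BODIPY-GDP / 50 uM GDP; RT; ex 480/em 540 nm, 5-min reads to 30 min. Norm. to 6.5 mM cAMP = activation.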
EPAC1 antagonist = qHTS for Antagonist of cAMP-regulated guanine nucleotide exchange factor 3 (EPAC1): primary screen; EPAC1 GEF assay, Rap1b-BODIPY-GDP exchange fluorescence; Rap guanine nucleotide exchange factor 3 (Homo sapiens), O95398; actives 0.14% (n = 360,000); AID 720709, 2013; Potency, µM (doses to about 115 µM), without a hit: at the highest dose activity change, negative = inhibition, most hits filed as inhibitors;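 note: plate controls were vehicle for no effect and positive control for full effect; nearly all actives have a fitted effect of over 50% in size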
EPAC1 ag = qHTS for Agonist of cAMP-regulated guanine nucleotide exchange factor 3 (EPAC1): primary screen; Rap guanine nucleotide exchange factor 3 (Homo sapiens), O95398; EPAC1 agonist qHTS, biochemical assay; response scale: 100% = response to 6.5 mM cAMP; Potency, µM (series often up to 154 µM), without a hit: top-dose activation, most hits filed as activators; actives 0.073% (n = 360,000); AID 720707, 2013; note: nearly all actives have a fitted effect of over 60% in size
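EPAC1 100 nM, Rap1B–BODIPY-GDP 250 nM, unlabeled GDP 50 uM; compound titration; 5 min RT; kinetic read ex480/em540 at 5-min intervals ×30 min; data normalized to 6.5 mM cAMP agonist control.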
EPAC2 antag = qHTS for Antagonist of cAMP-regulated guanine nucleotide exchange factor 2 (EPAC2): primary screen | Rap guanine nucleotide exchange factor 4 (Homo sapiens), Q8WZA2 | EPAC2 GEF exchange of Rap1B-BODIPY-GDP, fluorescence | Potency, µM (highest dose often 114 µM), without a hit: top-dose activity, negative = inhibition, actives largely listed as inhibitors | actives 0.18% (n = 360,000) | AID 720708, 2013; note: % is set by controls: 0 for no effect and ±100 for the full control effect; nearly all actives have a fitted effect of over 45% in size
* hit, by the source's call; i = inactive; ? = inconclusive; [ ] = remark or other dose. Rows were chosen to be rich in hits. Some 0.38% of all compounds tested hit in one or more screens of this group. Calls come from the whole dose curve; as a rule, active = well fitted curve in the direction sought with a large enough effect; inconclusive = small, poorly fitted or top-dose-only effect, or another doubt; inactive = no such curve, though single readings can be large; an effect the other way counts as inactive or inconclusive. Potency is the fitted concentration of half-maximal effect.

SMILES	EPAC2 ag	EPAC1 antagonist	EPAC1 ag	EPAC2 antag
O=C(CC(O)(CC(=O)OCc1ccccc1)C(=O)OCc1ccccc1)OCc1ccccc1	8%	16%	7%	0%
O=C1S/C(=C\c2ccc(O)c([N+](=O)[O-])c2)C(=O)N1c1ccccc1Cl	5%	56µM*	-22%	?
CCCCn1nc(C(=O)NCC2COc3ccccc3O2)c2ccccc2c1=O (stereo not drawn)	7%	-3%	1%	-16%
COc1ccc(/C=N/NC(=O)c2[nH]c3ccc(Br)cc3c2-c2ccccc2)c(C(=O)O)c1OC	-7%	79µM*	-25%	-14%
CCC(C)(C)C1CCc2c(sc(NC(=O)c3ccccc3C(=O)O)c2C#N)C1 (stereo not drawn)	2%	79µM*	-8%	-16%
CN(Cc1ccc(F)cc1)C(=O)c1cccc(OCc2ccccc2)c1	17%	-6%	7%	50µM*
COc1ccccc1/C=C/C(=O)N1CCN(S(=O)(=O)c2cc(C)ccc2C)CC1	10%	1%	-1%	-7%
CC(C)(Sc1ccc(CCN(CCCCC2CCCCC2)C(=O)NC2CCCCC2)cc1)C(=O)O	-13%	-11%	-21%	56µM*
CCOC(=O)[C@]12CCC=C1N(Cc1ccco1)C(=O)[C@H](CC(=O)N1CCCCC1)C2	15%	-16%	25%	2%
CC(=O)Nc1sc2c(c1-c1nc3ccccc3s1)CCN(C(C)C)C2	63µM*	15%	16%	36%
O=C(CS(=O)(=O)c1ccccc1)c1cc2ccccc2oc1=O	2%	-17%	4%	?
COc1ccc(CCn2c(O)cc3nn(-c4nc5ccccc5s4)c(=O)c-3c2C)cc1	-16%	50µM*	-12%	13%
CC(C)Cn1c(N)c(C(=O)NCC2CCCO2)c2nc3ccccc3nc21 (stereo not drawn)	-2%	50µM*	7%	-25%
C=CCOc1ccccc1CN(C(=O)CCl)c1ccc2c(c1)OCO2	10%	-19%	-14%	13µM*
O=C(N/N=C/c1cccnc1)c1cc(-c2ccccc2OCc2ccccc2)n[nH]1	16%	50µM*	12%	-3%
COc1cc(/C=C2\SC(=S)N(NS(=O)(=O)c3ccc(C)cc3)C2=O)ccc1O	-6%	?	6%	?
Cc1ccc(C)c(CSC2=NCCN2S(=O)(=O)c2ccccc2)c1	10%	-3%	4%	-19%
CS/C(Nc1cc(Cl)ccc1Cl)=C(/C#N)C(=O)c1ccco1	3%	50µM*	-9%	-4%
CSc1ccc(CN2CCC(C)(Oc3ccccc3F)C2)cc1 (stereo not drawn)	8%	8%	-9%	10%
COc1ccc(CNC(=O)c2sc(=O)n(Cc3ccccc3OC)c2C)cc1	11%	-18%	2%	-3%
Cc1ccc(S(=O)(=O)N2CC(O)C[C@H]2C(=O)OCC(=O)N2CCN(c3ccc(F)cc3)CC2)cc1C (stereo partly drawn)	-1%	-9%	1%	-4%
Cc1ccc(C(=O)C2CC2)cc1C	4%	?	5%	3%
CSCCC(NC(=O)c1ccco1)C(=O)NCc1ccc2c(c1)OCO2 (stereo not drawn)	-1%	2%	2%	5%
COc1cc(/C=C2\SC(=S)N(NS(=O)(=O)c3ccc(C)cc3)C2=O)cc(OC)c1OC	-4%	79µM*	-1%	50µM*
CCn1c(O)c(/C=N/N=C/c2ccc(OC)cc2)c2cc(C3=NNC(=O)CC3)ccc21	100µM*	?	11%	11%
SMILES	EPAC2 ag	EPAC1 antagonist	EPAC1 ag	EPAC2 antag
O=C(c1ccccc1)c1ccc(O)cc1O	100µM*	107%	100µM*	96%
O=C(/C=C/c1ccccc1)c1ccc2c(c1)OCO2	-1%	?	-2%	?
N#C/C(=C\c1ccc(N2CCOCC2)o1)c1nc2ccccc2[nH]1	50µM*	-17%	63µM*	6%
C[C@@H]1CN([C@H](C)CO)S(=O)(=O)c2ccc(Br)cc2O[C@H]1CN(C)C(=O)Nc1ccccc1	-2%	-1%	-1%	-1%
Cn1nnnc1Sc1ncnc2scc(-c3ccc([N+](=O)[O-])cc3)c12	17%	-30%	10%	12%
O=C(O)CN1C(=O)/C(=C\c2cc(Br)ccc2OCc2ccc(Cl)cc2)SC1=S	-2%	?	-2%	50µM*
O=C(N/N=C/c1cccnc1)c1ccccc1OCc1ccc(Br)cc1	10%	1%	-1%	-6%
COc1cc(-c2ccc3cc(OC)c(OC)c(OC)c3c2)cc(OC)c1OC	24%	-12%	26%	-13%
Cc1ccc(OCCC(=O)OCC(=O)Nc2cc(C)nn2-c2ccccc2)cc1	1%	-22%	3%	-3%
Oc1[nH]c2ccc(Br)cc2c1N=Nc1ccc(F)cc1	-170%	?	-129%	71µM*
CCC(Oc1ccccc1)C(=O)Nc1ccccc1N1CCCCC1 (stereo not drawn)	7%	3%	-3%	13µM*
CCOc1ccc(N(C)c2ccc(/C=C3/SC(=S)NC3=O)cc2)cc1	2%	-29%	-7%	4%
COc1ccc(OCC(=O)Nc2ccc(S(=O)(=O)Nc3cc(C)on3)cc2)cc1	-4%	-7%	-2%	7%
O=c1cc(-c2ccc(O)cc2)oc2c(O)c(O)c(O)c(O)c12	4%	6.3µM*	-6%	-14%
CC(=O)OC[C@@H]1CN(Cc2ccccc2)C[C@H](n2cnc3c(NCC(C)C)ncnc32)O1	4%	-5%	-13%	-4%
CC(C)(C)C1CCc2c(sc(NC(=O)C3CC=CCC3C(=O)O)c2C#N)C1 (stereo not drawn)	-4%	-29%	-15%	-1%
C=CCN1C(=O)/C(=C/C=C2/N(CC)c3ccc(S(=O)(=O)N(C)C)cc3N2CC)SC1=S	100µM*	10%	100µM*	-1%
CCCCN1C(=O)/C(=C/C=C2\Oc3ccccc3N2CC)SC1=S	32µM*	-14%	?	30%
COc1ccc(C)cc1NC(=O)c1ccccc1NS(=O)(=O)c1ccc(Cl)s1	2%	-14%	-8%	32µM*
COc1ccc(C(=O)Nc2cccc(/C=C(\CCC(=O)O)c3nc4ccccc4s3)c2)cc1	-2%	56µM*	-4%	32%

Source: PubChem BioAssay (National Center for Advancing Translational Sciences (NCATS))
